Assay results: the supplement of paper PMC12282887
± gives the standard deviation of the averaged measurements.

What was measured:
Experiment in all cases: promoter activity interaction Z-score (Lux/OD deviation from empty-vector control); higher = stronger promoter induction by the compound
[1] = system: E. coli BW25113 acrABp lux reporter
Outline: (§1)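 OD600 and luminescence of E. coli BW25113 reporter cultures (40 µl LB Lennox, 384-well plates, 37°C) were measured every 30 min for 12 h. Integration ran over 0–8 h for wild type or 1–9 h for deletion strains, and wells with growth below 10% of the median were dropped. The score is the Z-transformed residual of growth-normalised luminescence fitted against a control.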

[2] = system: E. coli BW25113 micFp lux reporter
Outline: as §1

[3] = system: E. coli BW25113 ompFp lux reporter
Outline: as §1

[4] = system: E. coli BW25113 robp lux reporter
Outline: as §1

[5] = system: E. coli BW25113 soxSp lux reporter
Outline: as §1

[6] = system: E. coli BW25113 tolCp lux reporter
Outline: as §1

[7] = 32.1 µg/ml, genetic background: wild type
[8] = 32.1 µg/ml, genetic background: ΔmarA
[9] = 32.1 µg/ml, genetic background: Δrob
[10] = 32.1 µg/ml, genetic background: ΔsoxS
[11] = 64.2 µg/ml, genetic background: wild type
[12] = 64.2 µg/ml, genetic background: ΔmarA
[13] = 64.2 µg/ml, genetic background: Δrob
[14] = 64.2 µg/ml, genetic background: ΔsoxS
[15] = 128.4 µg/ml, genetic background: wild type
[16] = 128.4 µg/ml, genetic background: ΔmarA
[17] = 128.4 µg/ml, genetic background: Δrob
[18] = 128.4 µg/ml, genetic background: ΔsoxS
[19] = 256.8 µg/ml, genetic background: wild type
[20] = 256.8 µg/ml, genetic background: ΔmarA
[21] = 256.8 µg/ml, genetic background: Δrob
[22] = 256.8 µg/ml, genetic background: ΔsoxS

Q: CN(C)C(=O)C(CCN1CCC(O)(c2ccc(Cl)cc2)CC1)(c1ccccc1)c1ccccc1 [Loperamide] was tested. Which “promoter activity interaction Z-score” value [1, 7] did it give?
A: Its value is 0.0421 ± 0.17.

Q: What about the “promoter activity interaction Z-score” value [1, 8] of the same molecule?
A: Its value is 0.36 ± 0.083.

Q: What about the “promoter activity interaction Z-score” value [1, 9] of the same molecule?
A: The value was -0.0142 ± 0.12.

Q: What about the “promoter activity interaction Z-score” value [1, 10] of the same molecule?
A: The value was 0.372 ± 0.34.

Q: And the “promoter activity interaction Z-score” value [1, 11]?
A: Its value is -0.16 ± 0.23.

Q: And the “promoter activity interaction Z-score” value [1, 12]?
A: The value was 0.126 ± 1.6.

Q: And the “promoter activity interaction Z-score” value [1, 13]?
A: The value was -0.00894 ± 0.11.

Q: What about the “promoter activity interaction Z-score” value [1, 14] of the same molecule?
A: Its value is 0.114 ± 0.11.

Q: What about the “promoter activity interaction Z-score” value [1, 15] of the same molecule?
A: The value was -0.237 ± 0.23.

Q: What about the “promoter activity interaction Z-score” value [1, 16] of the same molecule?
A: The value was 0.287 ± 0.52.

Q: What about the “promoter activity interaction Z-score” value [1, 17] of the same molecule?
A: Its value is -0.146 ± 0.17.

Q: What about the “promoter activity interaction Z-score” value [1, 18] of the same molecule?
A: The value was 0.111 ± 0.11.

Q: And the “promoter activity interaction Z-score” value [1, 19]?
A: The value was 0.213 ± 0.0047.

Q: What about the “promoter activity interaction Z-score” value [1, 20] of the same molecule?
A: The value was -1.07 ± 0.54.

Q: And the “promoter activity interaction Z-score” value [1, 21]?
A: The value was 0.0923 ± 0.42.

Q: And the “promoter activity interaction Z-score” value [1, 22]?
A: The value was -0.358 ± 0.52.

Q: And the “promoter activity interaction Z-score” value [2, 7]?
A: The value was 0.145 ± 0.076.

Q: And the “promoter activity interaction Z-score” value [2, 8]?
A: Its value is 0.0394 ± 0.035.

Q: What about the “promoter activity interaction Z-score” value [2, 9] of the same molecule?
A: The value was 0.0787 ± 0.17.

Q: And the “promoter activity interaction Z-score” value [2, 10]?
A: Its value is -0.0846 ± 0.15.

Q: What about the “promoter activity interaction Z-score” value [2, 11] of the same molecule?
A: The value was 0.186 ± 0.1.

Q: What about the “promoter activity interaction Z-score” value [2, 12] of the same molecule?
A: The value was 0.0703 ± 0.0014.

Q: What about the “promoter activity interaction Z-score” value [2, 13] of the same molecule?
A: The value was 0.0931 ± 0.092.

Q: What about the “promoter activity interaction Z-score” value [2, 14] of the same molecule?
A: The value was -0.0463 ± 0.045.

Q: What about the “promoter activity interaction Z-score” value [2, 15] of the same molecule?
A: The value was 0.0787 ± 0.19.

Q: And the “promoter activity interaction Z-score” value [2, 16]?
A: Its value is 0.0574 ± 0.025.

Q: What about the “promoter activity interaction Z-score” value [2, 17] of the same molecule?
A: Its value is 0.0936 ± 0.24.

Q: And the “promoter activity interaction Z-score” value [2, 18]?
A: Its value is -0.14 ± 0.12.

Q: What about the “promoter activity interaction Z-score” value [2, 19] of the same molecule?
A: The value was -0.186 ± 0.52.

Q: And the “promoter activity interaction Z-score” value [2, 20]?
A: The value was -0.0712 ± 0.25.

Q: And the “promoter activity interaction Z-score” value [2, 21]?
A: Its value is -0.12 ± 0.022.

Q: What about the “promoter activity interaction Z-score” value [2, 22] of the same molecule?
A: Its value is -0.469 ± 0.21.

Q: And the “promoter activity interaction Z-score” value [3, 7]?
A: Its value is -0.00512 ± 0.32.

Q: What about the “promoter activity interaction Z-score” value [3, 8] of the same molecule?
A: The value was 0.262 ± 0.052.

Q: And the “promoter activity interaction Z-score” value [3, 9]?
A: Its value is 0.0272 ± 0.031.

Q: What about the “promoter activity interaction Z-score” value [3, 10] of the same molecule?
A: Its value is -0.21 ± 0.06.

Q: And the “promoter activity interaction Z-score” value [3, 11]?
A: The value was 0.0346 ± 0.0034.

Q: What about the “promoter activity interaction Z-score” value [3, 12] of the same molecule?
A: Its value is -0.0766 ± 0.0049.

Q: And the “promoter activity interaction Z-score” value [3, 13]?
A: The value was -0.471 ± 0.21.

Q: What about the “promoter activity interaction Z-score” value [3, 14] of the same molecule?
A: The value was -0.28 ± 0.26.

Q: And the “promoter activity interaction Z-score” value [3, 15]?
A: Its value is -0.593 ± 0.28.

Q: And the “promoter activity interaction Z-score” value [3, 16]?
A: The value was -0.537 ± 0.65.

Q: What about the “promoter activity interaction Z-score” value [3, 17] of the same molecule?
A: The value was -1.29 ± 0.17.

Q: And the “promoter activity interaction Z-score” value [3, 18]?
A: The value was -1.21 ± 0.3.

Q: And the “promoter activity interaction Z-score” value [3, 19]?
A: The value was 0.202 ± 0.2.

Q: And the “promoter activity interaction Z-score” value [3, 20]?
A: The value was 0.819 ± 0.3.

Q: What about the “promoter activity interaction Z-score” value [3, 21] of the same molecule?
A: Its value is -0.591 ± 0.47.

Q: What about the “promoter activity interaction Z-score” value [3, 22] of the same molecule?
A: The value was 0.54 ± 0.76.

Q: What about the “promoter activity interaction Z-score” value [4, 7] of the same molecule?
A: The value was -0.195 ± 0.23.

Q: And the “promoter activity interaction Z-score” value [4, 8]?
A: Its value is -0.672 ± 0.52.

Q: What about the “promoter activity interaction Z-score” value [4, 9] of the same molecule?
A: Its value is 0.735 ± 0.061.

Q: What about the “promoter activity interaction Z-score” value [4, 10] of the same molecule?
A: Its value is 0.0686 ± 0.097.

Q: What about the “promoter activity interaction Z-score” value [4, 11] of the same molecule?
A: Its value is 0.0117 ± 0.077.

Q: And the “promoter activity interaction Z-score” value [4, 12]?
A: The value was -0.171 ± 0.68.

Q: And the “promoter activity interaction Z-score” value [4, 13]?
A: The value was 0.22 ± 0.015.

Q: And the “promoter activity interaction Z-score” value [4, 14]?
A: Its value is 0.000621 ± 0.037.

Q: What about the “promoter activity interaction Z-score” value [4, 15] of the same molecule?
A: The value was -0.524 ± 0.45.

Q: What about the “promoter activity interaction Z-score” value [4, 16] of the same molecule?
A: Its value is -0.323 ± 0.55.

Q: And the “promoter activity interaction Z-score” value [4, 17]?
A: The value was -0.996 ± 0.2.

Q: And the “promoter activity interaction Z-score” value [4, 18]?
A: Its value is -0.571 ± 0.73.

Q: What about the “promoter activity interaction Z-score” value [4, 19] of the same molecule?
A: Its value is -1.15 ± 0.5.

Q: And the “promoter activity interaction Z-score” value [4, 20]?
A: The value was -0.901 ± 1.4.

Q: What about the “promoter activity interaction Z-score” value [4, 21] of the same molecule?
A: The value was -2.1 ± 0.29.

Q: What about the “promoter activity interaction Z-score” value [4, 22] of the same molecule?
A: Its value is -1.78 ± 0.21.

Q: And the “promoter activity interaction Z-score” value [5, 7]?
A: The value was 0.154 ± 0.15.

Q: What about the “promoter activity interaction Z-score” value [5, 8] of the same molecule?
A: Its value is -0.043 ± 0.059.

Q: And the “promoter activity interaction Z-score” value [5, 9]?
A: The value was 0.355 ± 0.12.

Q: And the “promoter activity interaction Z-score” value [5, 10]?
A: The value was 0.325 ± 0.045.

Q: What about the “promoter activity interaction Z-score” value [5, 11] of the same molecule?
A: The value was -0.0625 ± 0.16.

Q: And the “promoter activity interaction Z-score” value [5, 12]?
A: The value was -0.0378 ± 0.015.

Q: And the “promoter activity interaction Z-score” value [5, 13]?
A: Its value is 0.149 ± 0.035.

Q: And the “promoter activity interaction Z-score” value [5, 14]?
A: The value was -0.0736 ± 0.2.

Q: What about the “promoter activity interaction Z-score” value [5, 15] of the same molecule?
A: The value was 0.0173 ± 0.089.

Q: What about the “promoter activity interaction Z-score” value [5, 16] of the same molecule?
A: The value was 0.196 ± 0.047.

Q: And the “promoter activity interaction Z-score” value [5, 17]?
A: Its value is -0.0928 ± 0.32.

Q: And the “promoter activity interaction Z-score” value [5, 18]?
A: Its value is -0.2 ± 0.021.

Q: What about the “promoter activity interaction Z-score” value [5, 19] of the same molecule?
A: The value was -0.236 ± 0.14.

Q: And the “promoter activity interaction Z-score” value [5, 20]?
A: The value was -0.217 ± 0.25.

Q: And the “promoter activity interaction Z-score” value [5, 21]?
A: Its value is -0.0806 ± 0.13.

Q: And the “promoter activity interaction Z-score” value [5, 22]?
A: Its value is -0.169 ± 0.064.

Q: And the “promoter activity interaction Z-score” value [6, 7]?
A: The value was -0.194 ± 0.29.

Q: What about the “promoter activity interaction Z-score” value [6, 8] of the same molecule?
A: The value was -0.0191 ± 0.39.

Q: And the “promoter activity interaction Z-score” value [6, 9]?
A: Its value is -0.0299 ± 0.8.

Q: What about the “promoter activity interaction Z-score” value [6, 10] of the same molecule?
A: The value was -0.292 ± 0.62.

Q: And the “promoter activity interaction Z-score” value [6, 11]?
A: Its value is 0.0244 ± 0.6.

Q: And the “promoter activity interaction Z-score” value [6, 12]?
A: Its value is 0.821 ± 0.86.

Q: And the “promoter activity interaction Z-score” value [6, 13]?
A: Its value is -0.356 ± 0.33.

Q: What about the “promoter activity interaction Z-score” value [6, 14] of the same molecule?
A: Its value is 0.551 ± 0.73.

Q: What about the “promoter activity interaction Z-score” value [6, 15] of the same molecule?
A: Its value is -0.426 ± 0.95.

Q: What about the “promoter activity interaction Z-score” value [6, 16] of the same molecule?
A: Its value is -0.198 ± 0.95.

Q: And the “promoter activity interaction Z-score” value [6, 17]?
A: Its value is -0.855 ± 0.25.

Q: And the “promoter activity interaction Z-score” value [6, 18]?
A: Its value is -0.596 ± 0.53.

Q: And the “promoter activity interaction Z-score” value [6, 19]?
A: The value was 0.39 ± 0.18.

Q: And the “promoter activity interaction Z-score” value [6, 20]?
A: The value was 0.271 ± 1.2.

Q: What about the “promoter activity interaction Z-score” value [6, 21] of the same molecule?
A: Its value is 0.764 ± 1.

Q: And the “promoter activity interaction Z-score” value [6, 22]?
A: The value was 0.351 ± 0.69.
